ClpP mod – qHTS Assay for Activators of ClpP; AID 651965, 2013; ATP-dependent Clp protease proteolytic subunit (Bacillus subtilis (strain 168)), P80244; purified B. subtilis ClpP, FRET peptide cleavage, 20 min; 1.9% of 340,000 active; Potency, µM (series often up to 57.5 µM), inactives show at the highest dose activity change, negative = active; active = well fitted falling curve with a large enough effect; inconclusive = small, poorly fitted or top-dose-only effect; inactive = no such curve, though single readings can be large or run the other way; also: the source files actives as falling curves though it sought activators and does not explain the sign; nearly all actives have a fitted effect of over 65% in size
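FRET quenching reversal measured ClpP activation: 10 microg/mL B. subtilis ClpP at pH 8 with the FRET-FV decapeptide, read at 430 nm after 320 nm excitation. The 20-min minus 0-min signal was scaled between DMSO/no-enzyme wells and ADEP (5.8 microM final).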
GLP1R cytotox – cytotoxicity in counter-screen for GLP-1R inverse agonists; Potency, µM (top dose mostly 38.3 µM), for inactives: at the highest dose activity change, negative = inhibition, actives largely listed as inhibitors; 0.13% of 410,000 active; HEK293 cAMP-luciferase reporter cells, luminescence, 24 h;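 also: loss of luciferase light is scored as toxicity; % is scaled to controls: 0 for no effect and ±100 for the full control effect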
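Here, cytotoxicity is scored as loss of luminescence. The MLSMR collection was tested on cells seeded in medium containing 10% Nu serum, with a 24 hr compound exposure preceded by 12 hours of culture.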
GLP-1R inv ag – GLP-1 receptor (human) inverse agonism; P43220; HEK293 GLP-1R CRE-luciferase, luminescence, 24 h; GLP-1R form is constitutively active; Potency, µM (top dose mostly 38.3 µM), without a hit: at the top dose activity change, negative = inhibition, hits mostly inhibitors; 1.6% of 410,000 active; AID 624417; also: % is scaled to controls: 0 for no effect and ±100 for the full control effect; nearly all actives have a fitted effect of over 55% in size
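HEK293 cells stably co-expressing a cAMP-responsive luciferase reporter and constitutively active GLP-1R were seeded, incubated 12 h, then exposed to compounds for 24 h at 37 C. Luminescence was read 12 min after detection reagent; inverse agonists lower signal.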
GLP1R ag – GLP-1 receptor (human) agonism. AID 624172. 0.007% of 380,000 active. Potency, µM (titrated, usually from 45.6 µM), for the others: at the highest dose activation, hits mostly activators. P43220. HEK293 GLP-1R CRE-luciferase, luminescence, 4-6 h; cells express a hypersensitive GLP-1R form; also: % of control where 0% means no effect
* = called active by the depositor; i = inactive; ? = inconclusive; · = no result shown; [ ] = another dose, or the depositor's remark. Compounds with a hit are over-represented: about 3.2% of the library has one in this group of screens. Unless noted, calls follow the shape of the dose curve; as a rule, active = well fitted curve in the direction sought with a large enough effect; inconclusive = small, poorly fitted or top-dose-only effect, or another doubt; inactive = no such curve, though single readings can be large; an effect the other way counts as inactive or inconclusive. Potency is read from the fitted curve at half-maximal effect.

SMILES | ClpP mod | GLP1R cytotox | GLP-1R inv ag | GLP1R ag
NC(Cc1ccc(O)cc1)C(=O)NN=Cc1ccc(N(CCCl)CCCl)cc1 (centres undefined) | 28µM* | ? | ? | 12%
O=C1CC2OCC=C3CN4CCC56c7ccccc7N1C5[C@H]2[C@H]3C[C@H]46 (some centres undefined) (tested in a mixture with another compound) | · | · | · | 11%
COc1ccccc1Cc1c(-c2ccc(C)cc2)nc2cc(C)c(Br)c(C)n12 | -10% | 6% | ? | -1%
COc1cccc(N2CCN(C(=O)c3cc(C)oc3C)CC2)c1 | -1% | ? | ? | 17%
CCc1ccc(-n2nc(C)c3c(C(=O)NCCc4ccc(OC)c(OC)c4)cc(C)nc32)cc1 | -17% | -13% | ? | ·
COC(=O)[C@H](Cc1ccccc1)N(Cc1ccccc1)S(=O)(=O)N(Cc1ccccc1)[C@@H](Cc1ccccc1)C(=O)OC | 3% | -5% | ? | 0%
O=[N+]([O-])c1ccc(CNCCc2ccccc2)cc1 | 2% | 0% | 4% | -2%
O=C1C=C(N2CCOCC2)c2ccccc2C1=O | · | 11µM* | ? | -9%
Clc1ccc(-c2cn3nc4c(nc3n2)CCCC4)cc1 | -8% | i | 6.3µM* | -19%
COc1ccc(C(=O)CCNc2ccc(F)cc2)cc1 | 28µM* | -1% | 14% | 7%
Cc1cc(C)c(C(=O)/C=C/c2ccc(C(C)C)cc2)c(=O)[nH]1 | 1% | ? | 1.4µM* | -3%
Cc1ccc(-n2c(/C=C/c3ccc(Br)s3)nc3ccccc3c2=O)cc1C | -3% | -3% | 11µM* | ·
CN1CCN(C(=O)COc2ccc(-c3nc4ccccc4s3)cc2)CC1 | 25µM* | -2% | 6.3µM* | -5%
CCOC(=O)Nc1ccc2c3c(cccc13)-c1ccccc1-2 | -2% | 336% | ? | 1%
O=C(C[C@H]1C/C=C\CC[C@H](Cc2ccc(F)cc2)C(=O)O[C@@H](c2ccccc2)CNC1=O)N[C@H](CO)Cc1ccccc1 | -1% | 16% | ? | 5%
O=C(Cn1c(SCC(=O)Nc2ccc(F)cc2)nc2ccccc21)NCc1ccccc1Cl | 2% | ? | ? | ·
CCCc1cc(-c2nc(N)ncc2-c2ccc3c(c2)OCCCO3)c(O)cc1OC | 2% | ? | 10µM* | -30%
CCCCN(CC)CCCNC(=O)c1ccc2c(c1)N(Cc1ccc(C)cc1)C(=O)c1ccccc1S2 | 0% | ? | ? | ·
Cc1c(N=Cc2c(O)n(Cc3ccco3)c(=O)[nH]c2=O)c(=O)n(-c2ccccc2)n1C | 11µM* | 1% | 7% | -2%
O=C(CCc1ccccc1)NC(NC(=S)Nc1ccc(Cl)cc1)C(Cl)(Cl)Cl (centres undefined) | 2% | ? | ? | -23%
NC1(c2ccccc2)CCCCC1 | · | · | · | 8%[96 µM]
COc1ccc2nc3cc(Cl)ccc3c(Nc3ccc(O)c(CN4CCN(C)CC4)c3)c2c1 | 3% | 34% | ? | 0%
C[C@H]1CCCC=CC2C[C@H](O)C[C@@H]2[C@H](O)C=CC(=O)O1 (some centres undefined) | 0% | · | · | ·
Cc1cccc(-c2nnn3c2nc(NCCc2ccc(S(N)(=O)=O)cc2)c2ccccc23)c1 | 11µM* | -11% | 4% | 5%
CCOC(=O)[C@]12Cc3cc(Cl)ccc3[C@H]1N(CC(=O)OC)C(=O)c1ccccc12 | 0% | ? | 7.9µM* | -13%
SMILES | ClpP mod | GLP1R cytotox | GLP-1R inv ag | GLP1R ag
C[C@]12CCC(=O)C=C1CC[C@H]1C2CC[C@@]2(C)[C@@H]1CC[C@]2(C)O (some centres undefined) | · | · | · | 10%
Nc1cccc2c1Cc1cc([N+](=O)[O-])ccc1-2 | 28µM* | 1% | 8% | 3%
COC(=O)C1=C(c2ccccc2OCc2ccccc2)C[C@@H]2CC[C@H]1N2C(=O)NCCc1ccc(F)cc1 | -3% | -23% | 22µM* | -2%
CC(C)C[C@@H](CO)N(Cc1ccccc1)S(=O)(=O)N(Cc1ccccc1)[C@@H](CO)CC(C)C | -1% | ? | 2.5µM* | -2%
Cc1oc2c(c1C(=O)NCc1cccnc1)C(=O)c1ccccc1C2=O | 0% | ? | 3.2µM* | -14%
Cc1ccccc1-n1c(/C=C/c2ccc(O)cc2)nc2ccccc2c1=O | -4% | 84% | 11µM* | ·
CCn1c(N2CCN(C(=O)C34CC5CC(CC(C5)C3)C4)CC2)nc2ccccc21 | -5% | ? | 2µM* | 1%
COc1ccccc1CNC(=O)CCC1N=C2c3ccccc3N=C(SCc3cccc(Cl)c3)N2C1=O (centres undefined) | ? | 2% | 3% | ·
COc1ccccc1CN1CCN(C(=O)COc2ccc3ccccc3c2)CC1 | -1% | 2% | 10µM* | -4%
CCN(CC)CC(O)c1ccc(C2CCCC2)cc1 (centres undefined) | 1% | 10% | 7.1µM* | -1%
O=c1c(C=NCc2cccs2)c(O)n(C2CCCCC2)c(=O)n1C1CCCCC1 | -3% | 13% | ? | -2%
Cc1cc(NCCN)nc2ccccc12 | ? | 2% | -7% | 1%
C[C@@H]1CN([C@H](C)CO)C(=O)c2c(c3ccccc3n2C)-c2ccccc2CO[C@@H]1CN(C)Cc1ccc(O)cc1 | -5% | ? | ? | -8%
CCN(Cc1ccccc1)S(=O)(=O)c1ccc(C(=O)N(CCCN(C)C)c2nc3cc4c(cc3s2)OCCO4)cc1 | -4% | ? | 13µM* | -11%
O=c1c2ccccc2nc(/C=C/c2ccccc2)n1-c1ccccc1O | · | -29% | ? | 9%
Cc1ccc(C(=O)Nc2cccc3[nH]c(C(F)(F)F)nc23)cc1 | · | ? | 8.9µM* | -1%
CCCCNC(C)(C)[P+](=O)O | · | · | · | -7%
COc1ccc(C2=CCC3CCCCN3C2)cc1OC (centres undefined) | -1% | ? | -13% | -1%
CCOC(=O)[C@]12Cc3cc(OC)ccc3[C@H]1N(C)C(=O)c1ccccc12 | 1% | 5% | 20% | -3%
CC1=NN(c2ccccc2)C(=O)/C1=C/c1c(O)[nH]c(=S)[nH]c1=O | 25µM* | 15% | -6% | -9%
COc1cccc(-c2nnc3n(Cc4ccccc4Cl)c(=O)c4ccccc4n23)c1O | -5% | -19% | ? | ·
CCOC(=O)C1CCCN(Cc2ccc(-c3ccccc3)cc2)C1 (centres undefined) | 1% | 4% | ? | -4%
Cc1ccccc1C(O)(Cc1ccccc1)C1CN2CCC1CC2 (centres undefined) | -2% | ? | 0.79µM* | -1%
CCN1/C(=C/C(C)=C/c2sc3ccccc3[n+]2CC)Sc2ccccc21 | 1% | 13µM* | ? | -1%
Cc1cc(C)cc(N2C(=O)NC(=O)/C(=C\C=C\c3ccco3)C2=O)c1 | 16µM* | -3% | ? | -27%
N=C(N)SCc1ccc(Cl)cc1Cl | -1% | ? | 7.1µM* | -8%
CC(=O)Nc1c(Br)cc2c(c1Br)Cc1cc([N+](=O)[O-])ccc1-2 | · | 38% | 21% | 8%

Source: PubChem BioAssay
